# Screening results from PubChem BioAssay.
# Shown are actives, neighbours in structure and some others; about 1.2% of the full set was active somewhere.
# GSH fluor = compound fluoresces at 488/530 nm on GSH beads. GSH beads flow cytometry, compound fluorescence 488/530 nm; active compounds read high. fluorescence (KMESF) at 10 µM. actives 0.25% (n = 190,000). AID 1776; in the data active means fluorescence above about 89;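 further: glutathione beads carrying GST-tagged Bcl family fusion proteins plus one bare bead set; values are compound well signal with DMSO vehicle wells as background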
# RGS8-Gao = human RGS8-Galphao interaction regulation | actives 0.34% (n = 220,000) | multiplexed bead flow cytometry, RGS8-Galphao binding; actives lie on both sides | response (percent of control binding), % at 10 µM | AID 1423 | P09471; in the data active means response below about 60% or above about 140%; inactive means in between;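 further: Galphao activated as the GDP aluminium fluoride complex binding bead-coupled RGS8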
# Target sequence (P09471 whole entry, looked up): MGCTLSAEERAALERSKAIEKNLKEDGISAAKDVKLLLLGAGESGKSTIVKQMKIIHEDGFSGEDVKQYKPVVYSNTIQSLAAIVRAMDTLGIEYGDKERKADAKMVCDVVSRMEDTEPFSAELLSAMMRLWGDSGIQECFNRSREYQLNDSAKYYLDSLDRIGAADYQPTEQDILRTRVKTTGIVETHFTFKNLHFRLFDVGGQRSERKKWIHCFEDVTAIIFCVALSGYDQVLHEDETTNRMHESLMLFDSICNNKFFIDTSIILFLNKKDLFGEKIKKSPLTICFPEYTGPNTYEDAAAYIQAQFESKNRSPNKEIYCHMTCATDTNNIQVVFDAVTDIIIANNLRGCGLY
# RGS16-Gao = modulates binding between human RGS16 and Galphao; O15492+P09471; bead-based flow cytometry RGS16-Galphao binding, fluorescence; actives lie on both sides; binding response (% of control), % at 10 µM; actives 0.38% (n = 220,000); AID 1441;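 further: Galphao activated by GDP with aluminum fluoride before binding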
# Target sequence (O15492 whole entry, looked up): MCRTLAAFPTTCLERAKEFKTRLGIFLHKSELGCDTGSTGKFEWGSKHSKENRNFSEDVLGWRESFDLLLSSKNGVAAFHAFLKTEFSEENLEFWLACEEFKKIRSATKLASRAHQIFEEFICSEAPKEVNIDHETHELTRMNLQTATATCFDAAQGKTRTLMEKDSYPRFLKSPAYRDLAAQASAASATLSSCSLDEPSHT
# Target sequence (P09471 whole entry, looked up): as the sequence (P09471 whole entry, looked up) above
# RGS4-Gao reg = human RGS4-Galphao interaction regulation | binding response (% of control), % at 10 µM | AID 1415 | Multiplexed bead flow cytometry, RGS4-Galphao binding; actives lie on both sides | actives 0.33% (n = 220,000); in the data active means binding response below about 49% or above about 150%; inactive means in between;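 further: fluorescent Galphao activated with aluminum fluoride binding bead-coupled RGS4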
# Avidin bead fluor = compound fluoresces at 488/530 nm on avidin beads | compound fluorescence 488/530 nm, flow cytometry; active compounds read high | fluorescence (KMESF) at 10 µM | actives 0.38% (n = 220,000); in the data active means fluorescence above about 47
# RGS7-Gao = human RGS7-Galphao interaction regulation; P09471; Multiplexed bead flow cytometry, RGS7-Galphao binding; actives lie on both sides; binding response (% of control), % at 10 µM; actives 0.35% (n = 220,000); AID 1439; in the data active means binding response below about 49% or above about 150%; inconclusive means no clear call, values can overlap the other calls; inactive means in between;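 further: fluorescent Galphao held in activated GDP-AlF4 state binding bead-coupled RGS7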
# RGS4-Gao HTS = RGS4-Galphao interaction regulator (human); shares compounds with RGS16-Gao; multiplexed bead flow cytometry, RGS–Galpha-o binding; RGS4–Galpha-o binding response, % at 10 µM; actives 99% (n = 1,600);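 further: fluorescently labeled Galpha-o bound to GDP with aluminium fluoride binding biotinylated RGS beads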
# Biotin-avidin = interferes with biotinylated probe binding to avidin beads; shares compounds with RGS16-Gao; streptavidin beads, fluorescein-biotin binding, flow cytometry; inhibition, % at 10 µM; 1,700 tested, under 10 active; AID 1783;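 active means inhibition above 50%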;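 further: median green fluorescence of gated singlet beads compared with DMSO control wells; 0% = DMSO wells and 100% = complete loss of bead fluorescence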
# RGS8-Gao confirm = confirmation of regulators of human RGS8-Galphao interaction; shares compounds with RGS16-Gao; bead-based flow cytometry RGS8-Galphao binding, fluorescence; actives lie on both sides; binding response (% of control), % at 10 µM; actives 3% (n = 1,700); AID 1836; in the data active means binding response below about 72% or above about 130%; inactive means in between;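 further: Galphao activated as GDP AlF4 complex before binding bead RGS8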
# RGS7-Gao single = confirmation of regulators of human RGS7-Galphao interaction; shares compounds with RGS16-Gao; bead-based flow cytometry RGS7-Galphao binding; actives lie on both sides; response (percent of control binding), % at 10 µM; actives 7.8% (n = 1,700); in the data active means response below about 75% or above about 130%; inactive means in between;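 further: fluorescent Galphao activated with GDP and aluminum fluoride binding bead-coupled RGS7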
# RGS16-Gao single = confirmation of regulators of human RGS16-Galphao interaction. shares compounds with RGS16-Gao. bead-based flow cytometry, RGS16-Galphao binding; actives lie on both sides. response (% of control binding), % at 10 µM. actives 4% (n = 1,700); in the data active means response below about 74% or above about 130%; inactive means in between;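 further: Galphao activated as the GDP aluminium fluoride complex binding bead-coupled RGS16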
# RGS4-Gao single = RGS4-Galphao interaction regulation, single point confirmation; binding response (% of control), % at 10 µM; shares compounds with RGS16-Gao; actives 4% (n = 1,700); AID 1840; RGS4-Galphao binding, multiplexed bead flow cytometry; actives lie on both sides; in the data active means binding response below about 74% or above about 130%; inactive means in between
# RGS19-Gao conf = confirmation of regulators of human RGS19-Galphao interaction | shares compounds with RGS16-Gao | response (percent of control binding), % at 10 µM | actives 5% (n = 1,700) | bead-based flow cytometry RGS19-Galphao binding; actives lie on both sides; in the data active means response below about 50% or above about 160%; inactive means in between;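 further: 100% = no compound control and 0% = blank background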
# Starred values were filed as active, the others as inactive; u = inconclusive; x = no result shown; [ ] = dose if it differs, or a comment. Unless noted, how the calls were made is not given here.
SMILES,GSH fluor,RGS8-Gao,RGS16-Gao,RGS4-Gao reg,Avidin bead fluor,RGS7-Gao,RGS4-Gao HTS,Biotin-avidin,RGS8-Gao confirm,RGS7-Gao single,RGS16-Gao single,RGS4-Gao single,RGS19-Gao conf
CCOc1ncccc1C(=O)OCC(=O)c1cc(OC)c(OC)c(OC)c1,x,94,87,89,x,u,x,x,x,x,x,x,x
O=C(NCc1ccccn1)C1CCN(Cc2cnn(-c3ccccc3)c2-n2cccc2)CC1,27,x,x,136,x,x,x,0,96,96,96,96,95
Cc1ccc(NC(=O)NC(=O)N(C(C)C)S(C)(=O)=O)nc1,8,119,239*[activator],100,16,98,100*,x,x,x,x,x,x
CCN(Cc1cc(=O)n2ccsc2n1)c1cccc2ccccc12,9,99,101,93,10,93,x,x,x,x,x,x,x
NC(=S)NNC(=O)c1cccc(Br)c1,19,102,104,105,29,100,x,x,x,x,x,x,x
O=C1CCCCc2sc(Br)c([N+](=O)[O-])c2N1,x,100,93,102,8,u,x,x,x,x,x,x,x
O=c1c2[nH]c3ccc(F)cc3c2nc2n1CCCS2,16,99,100,97,8,99,x,x,x,x,x,x,x
COc1ccc(CNC(=O)C2CCC(CNc3c(N4CCCCC4)c(=O)c3=O)CC2)cc1 (stereo not given),x,24*,14*,20*,0,u,x,1,107,111,106,108,100
Cc1ccc(C(=O)COC(=O)c2cc(Cl)nc3ccccc23)cc1C,55,158*[activator],805,130,5,118,130*,x,x,x,x,x,x
COc1ccc(OC)c(NC(=O)CSc2nnc(CNC(=O)COc3ccc(Cl)cc3)o2)c1,15,104,117,105,68*,159*[activator],105*,-2,104,104,106,104,100
CCN(CC)c1nc(N)nc(N(c2ccccc2)c2ccccc2)n1,21,99,103,105,73*,155*[activator],105*,0,97,63*,89,73*,74
CC(C)N(NC(=O)c1cccc2ccccc12)C(C)C,11,151*[activator],175*[activator],144,23,147,144*,1,102,103,98,100,103
NC(N)=N/N=C/c1ccc(Br)cc1,14,104,100,99,11,101,x,x,x,x,x,x,x
O=C(c1ccccc1SCc1ccc(F)cc1)N1CCOCC1,28,102,97,102,7,99,x,x,x,x,x,x,x
CC1CC2=C(C(=O)O1)C(C)Nc1ccccc1N2 (stereo not given),15,85,22*,86,8,87,86*,-1,102,99,102,101,83
O=C(c1ccc(=O)[nH]c1)N(Cc1cccs1)C1(C(=O)NC2CCCC2)CCCCC1,10,141*[activator],259*[activator],116,4,108,116*,-1,104,105,105,103,101
CCN(CC)C(=S)SCC(=O)NC12CC3CC(CC(C3)C1)C2,11,102,103,99,4,95,x,x,x,x,x,x,x
CC(C)(C)C1CCc2sc(C(=O)NNC(=O)CCl)cc2C1 (stereo not given),10,100,102,101,6,108,x,x,x,x,x,x,x
Cc1ccc(CSCCC(=O)NCCc2ccc(Cl)cc2)cc1,17,112,212,188*[activator],121*,212*[activator],x,2,95,95,95,97,87
Cc1cccc(-c2nnc3sc(-c4ccccc4)nn23)c1,41,x,x,x,x,x,x,2,95,90,93,95,87
Cc1nc(NC(=O)COC(=O)C2=NNC(=O)CC2)c(Cl)cc1Cl,13,100,99,98,13,97,x,x,x,x,x,x,x
Cc1ccc(C)n1Cc1ccc(C(=O)O)cc1,12,68,76,89,21,49*,89*,x,x,x,x,x,x
O=C(CN1CCN(c2ccccn2)CC1)Nc1ccc(Oc2ccccc2)cc1,18,104,107,104,13,98,x,x,x,x,x,x,x
CCOC(=O)c1ccc(NC(=O)C2(c3ccccc3)CCCC2)cc1,7,144*[activator],321,131,5,123,131*,x,x,x,x,x,x
OCCCN1CCN(CCCOc2ccccc2-c2ccccc2)CC1,6,116,179*[activator],107,13,110,107*,1,102,103,104,104,95
CN(c1ccccc1)S(=O)(=O)c1cccc(NC(=O)CN2CCCc3ccccc32)c1,x,118,178*[activator],141,27,u,141*,1,102,131*[activator],112,113,134
O=C(Nc1ccsn1)c1ccc(Cl)cc1Cl,x,102,103,100,7,u,x,x,x,x,x,x,x
COCCCN(C(=S)Nc1c(C)cc(C)cc1C)C(C)c1ccccn1 (stereo not given),7,102,99,98,7,107,x,x,x,x,x,x,x
